Only a selection was taken, and hits are over-represented in it overall.
DT40 TDP1 no CPT: qHTS for Inhibitors of human tyrosyl-DNA phosphodiesterase 1 (TDP1): qHTS in cells in absence of CPT | Potency, µM (series often up to 46.2 µM), without a hit: at the top dose activity change, negative = growth inhibition, most hits filed as inhibitors | DT40 Tdp1-/- hTDP1 cells, no CPT, ATP luminescence, 48 h | 420,000 compounds, 15% hits; note: potency is the fitted concentration of half-maximal effect; nearly all actives have a fitted effect of over 55% in size
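Growth of hTDP1-complemented DT40 Tdp1-knockout cells is measured by ATP luminescence after at least 48 hr compound exposure at 37 °C, with DMSO substituting for the 20 nM CPT used in the parallel screen.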
DT40 TDP1 CPT: qHTS for Inhibitors of human tyrosyl-DNA phosphodiesterase 1 (TDP1): qHTS in cells in presence of CPT | Potency, µM (highest dose often 46.2 µM), for inactives: at the top dose activity change, negative = growth inhibition, actives largely listed as inhibitors | 420,000 compounds, 12% hits | chicken DT40 Tdp1-/-;hTDP1 cells + 20 nM CPT, ATP luminescence, 48 h; note: potency is the fitted concentration of half-maximal effect; nearly all actives have a fitted effect of over 55% in size
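Chicken DT40 Tdp1-/- cells stably complemented with human TDP1 were seeded at 400 cells/well in medium containing 20 nM camptothecin, exposed to pin-transferred compounds, and grown at 37 °C for at least 48 hr. Viability was read as ATP luminescence.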
ALOX12 inh: Primary qHTS assay for inhibitors of human arachidonate 12S-lipoxygenase (ALOX12): Round 2. Potency, µM (top dose mostly 108 µM), without a hit: top-dose activity change, negative = inhibition, hits mostly inhibitors. Polyunsaturated fatty acid lipoxygenase ALOX12 (Homo sapiens), P18054. purified 12hLO, xylenol orange hydroperoxide absorbance. 580,000 compounds, 1.1% hits. AID 1671190, 2021; note: potency is the fitted concentration of half-maximal effect
Target sequence (P18054 whole entry, looked up): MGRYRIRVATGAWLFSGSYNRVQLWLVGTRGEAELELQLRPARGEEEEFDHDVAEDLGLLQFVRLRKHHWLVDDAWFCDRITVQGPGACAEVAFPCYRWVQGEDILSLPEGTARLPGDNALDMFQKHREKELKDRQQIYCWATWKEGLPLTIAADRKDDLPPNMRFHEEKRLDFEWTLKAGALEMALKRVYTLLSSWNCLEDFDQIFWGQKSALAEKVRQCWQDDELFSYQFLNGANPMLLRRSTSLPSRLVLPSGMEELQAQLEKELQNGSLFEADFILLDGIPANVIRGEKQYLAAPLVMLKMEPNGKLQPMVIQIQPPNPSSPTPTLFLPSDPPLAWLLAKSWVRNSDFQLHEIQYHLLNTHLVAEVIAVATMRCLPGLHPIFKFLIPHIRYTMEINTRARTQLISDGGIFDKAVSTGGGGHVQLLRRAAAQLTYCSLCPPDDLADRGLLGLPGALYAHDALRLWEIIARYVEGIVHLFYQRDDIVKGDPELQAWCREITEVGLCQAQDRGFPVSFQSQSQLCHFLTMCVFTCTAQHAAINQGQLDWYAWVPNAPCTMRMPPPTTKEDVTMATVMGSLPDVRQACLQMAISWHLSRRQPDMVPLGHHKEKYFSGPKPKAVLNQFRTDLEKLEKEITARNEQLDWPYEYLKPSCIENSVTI
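Purified human 12hLO at 150 nM in 25 mM Hepes, 0.01% Triton X-100, pH 7.0, preincubated 15 min at room temperature with compound. Reaction started with 40 uM arachidonic acid, 30 min at room temperature. Hydroperoxide measured by Fe-xylenol orange, 573/405 nm absorbance ratio.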
HT1080 IDH1KD tx: qHTS for induction of synthetic lethality in tumor cells producing 2HG: qHTS for the HT-1080-IDH1KD cell line. HT-1080 IDH1 knockdown viability, ATP luminescence, 48 h. AID 686971, 2013. 360,000 compounds, 2% hits. Potency, µM (titrated, usually from 46.1 µM), for inactives: at the highest dose activity, negative = toxicity, most hits filed as cytotoxic;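 note: potency is the fitted concentration of half-maximal effect; 0% = DMSO wells and -100% = cell-free medium wells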
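Assay cells: HT-1080 with IDH1 knockdown, 750 per well, RPMI/5% FBS. Exposure: 48 h at 37 °C following 2 h pre-incubation. Read: CellTiter-Glo luminescence; fitted concentration-response, curve class assigned.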
IL-1B inflam inh: qHTS for Inhibitors of Inflammasome Signaling: IL-1-beta AlphaLISA Primary Screen; activity change, % at 57.5 µM; THP-1 LPS/ATP IL-1B secretion, AlphaLISA, 16 h; active compounds read low; 360,000 compounds, 4.7% hits; in the data active = activity change below about -50%; inconclusive = mostly about -30% to -49%
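THP-1 cells pretreated 1 hr with compounds (up to 57.5 uM final), then stimulated with LPS (250 ng/mL final) plus ATP (1.25 mM final); secreted IL-1B measured by AlphaLISA after 16 hr, decreased signal indicating inhibition.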
HT1080-NT tox: qHTS for induction of synthetic lethality in tumor cells producing 2HG: qHTS for the HT-1080-NT fibrosarcoma cell line; HT-1080-NT fibrosarcoma viability, CellTiter-Glo ATP luminescence, 48 h; Potency, µM (top dose mostly 46.1 µM), inactives show top-dose activity, negative = less viability, hits mostly cytotoxic; 360,000 compounds, 1.6% hits; AID 686970, 2013;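 note: NT is the 2HG producing partner of a matched IDH1 knockdown line; potency is the fitted concentration of half-maximal effect; 0% = DMSO-treated cells and -100% = media-only wells without cells; nearly all actives have a fitted effect of over 55% in size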
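HT-1080-NT; 750 cells/well; 5% FBS RPMI; 48 h compound, 37 degrees C; CellTiter-Glo luminescence; curve fitting and curve-class assignment.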
The depositor's hits bear a star; i = inactive; u = inconclusive; x = not tested or not shown; [ ] = another dose, or the depositor's remark. Unless noted, calls come from the whole dose curve; as a rule, active = well fitted curve in the direction sought with a large enough effect; inconclusive = small, poorly fitted or top-dose-only effect, or another doubt; inactive = no such curve, though single readings can be large; an effect the other way counts as inactive or inconclusive. Unless noted, % is set by controls: 0 for no effect and ±100 for the full control effect.

SMILES	DT40 TDP1 no CPT	DT40 TDP1 CPT	ALOX12 inh	HT1080 IDH1KD tx	IL-1B inflam inh	HT1080-NT tox
COc1ccc(OC)c(CN2CCN(C(=O)c3cccc(S(=O)(=O)Nc4ccc(C)cc4)c3)CC2)c1	u	26µM*	u	-11%	-53*	-3%
O=C(Cc1ccc(F)cc1)N1CCC2(CC1)N=C(c1ccc(Cl)cc1)NO2	x	x	2%	x	x	x
COc1ccc2nc(Nc3nc(C)c(Cc4cccc(Cl)c4)c(=O)[nH]3)nc(C)c2c1	x	x	1%	x	x	x
Cc1cc(C)c(C(O)c2ncc(-c3cccc4ccccc34)[nH]2)c(C)c1 (configuration not stated)	u	u	-21%	u	0	u
COc1ccc(NC(=O)CN2CCC(C)CC2)c([N+](=O)[O-])c1	8.2µM*	8.2µM*	18%	6%	u	14%
Cc1nn(C)c(C)c1S(=O)(=O)N(CC(=O)NCCCOC(C)C)c1ccc(C(C)C)cc1	u	-17%	15%	1%	-6	6%
C1CCc2c(c(N3CCOCC3)nc3sc4c(N5CCOCC5)nnnc4c23)C1	-3%	7%	20%	23%	10	21%
CC(C)CN1C(=O)c2ccccc2C(C(=O)Nc2nncs2)C12CCCC2 (configuration not stated)	x	x	33%	x	x	x
O=C1COc2ccc(C(=O)CSc3nc4ccccc4c(=O)n3-c3ccc(Cl)c(Cl)c3)cc2N1	u	23µM*	-15%	1%	84	0%
O=C(c1ccc(S(=O)(=O)Cc2ccccc2Cl)c([N+](=O)[O-])c1)N1CCOCC1	21µM*	21µM*	4%	-23%	-100*	u
NNc1nc2c(-c3cccc(C(F)(F)F)c3)nnn2c2ccccc12	-106%	-119%	6%	21µM*	-12	21µM*
O=C(Nc1ccc2c(c1)OCO2)c1oc2ccccc2c1COc1ccccc1	x	x	15%	x	x	x
CCOC(=O)CSC1=C(C#N)C(c2ccccc2OCC)C(C#N)C(=O)N1 (configuration not stated)	18µM*	15µM*	u	-9%	4	u
NC(=S)N/N=C/c1ccccc1OC(=O)c1cc2ccccc2oc1=O	6.5µM*	u	-15%	0%	-15	-8%
OC(c1ccc(Cl)cc1)c1ncc(-c2cccc(C(F)(F)F)c2)[nH]1 (configuration not stated)	21µM*	u	-13%	u	u	u
COc1ccc2c(CCNC(=O)C(C)Sc3nc(Cl)nc4nc[nH]c34)c[nH]c2c1 (configuration not stated)	x	x	-4%	x	x	x
CC1(C(=O)NCc2ccccc2)Cc2c(-c3ccc4c(c3)OCO4)ccnc2O1 (configuration not stated)	0.82µM*	0.65µM*	7%	u	73	u
O=C(Nc1ccc(N2CCCC2)c(Cl)c1)c1ccc2c(c1)OCCO2	21µM*	u	-8%	-6%	-64*	-1%
O=C(Nc1ccc(F)cc1)c1cccc(C(=O)Nc2ccc(F)cc2)c1	-24%	-10%	0%	8%	2	-4%
CC(C)=CC/C=C1\CCC(C(=O)O)C(C(=O)O)C1 (configuration not stated)	0.029µM*	u	-2%	16%	28	21%
O=C(COc1ccc([N+](=O)[O-])cc1)Nc1cc(S(=O)(=O)N2CCCCC2)ccc1N1CCCCC1	u	-25%	40µM*	-15%	-3	-6%
CCCCCCn1nc(C(=O)OCn2nnc3ccccc3c2=O)c2ccccc2c1=O	x	x	0%	x	x	x
COc1ccc(CCC(=O)N2CCC(Cc3nc(C4CC4)n[nH]3)CC2)cc1	x	x	-3%	x	x	x
C=C1C(=O)c2sccc2C(c2ccc(OC)c(OC)c2)C1COC(C)=O (configuration not stated)	0.23µM*	0.52µM*	-17%	2.3µM*	-101*	2.6µM*
O=C(CCNC(=O)C1CCCC1)NC1CC1	x	x	1%	x	x	x
SMILES	DT40 TDP1 no CPT	DT40 TDP1 CPT	ALOX12 inh	HT1080 IDH1KD tx	IL-1B inflam inh	HT1080-NT tox
CCCCNC(=O)c1ccc(NC(=O)c2ccc(F)cc2)cc1	x	x	15%	x	x	x
Cc1cccc(N2CCN(C(=O)c3cnn(-c4ccccc4Cl)c3C3CCN(C(=O)OC(C)(C)C)CC3)CC2C)c1 (configuration not stated)	13µM*	u	-5%	x	x	x
S=C(NCCc1ccccc1)Nc1ccc(Sc2ccc(Br)cc2)cc1	x	x	35µM*	x	x	x
CC(C)[C@@H]1CC2=C(C(=O)OC(C)(C)O2)[C@H](CCc2ccccc2)O1	u	u	-18%	16µM*	17	-15%
CCCCNC(=O)C1(NC(=O)Cc2cn(C)c3ccccc23)CCCCC1	x	x	7%	x	x	x
CCc1nc2n(n1)C1(CCCCC1)[C@@H]1CCCC[C@@H]1N2C(=O)CC(C)C	x	x	-2%	x	x	x
CCCC(=O)Nc1nc2ccc(NC(=O)c3ccc(Br)o3)cc2s1	23µM*	u	47%	-11%	-61*	-18%
Cc1sc2ncnc(N3CCC(C(=O)Nc4ccccc4C(C)(C)C)CC3)c2c1C	13µM*	21µM*	-10%	-22%	-9	-3%
CCc1nc2ccc(C(=O)NCCc3ccccn3)cn2c1N(C)Cc1ccc(N(C)C)cc1	u	u	6%	4%	u	19%
CC1CCCCN1C(=O)CSc1nnc(-c2ccccc2F)o1 (configuration not stated)	-11%	-18%	11%	9%	-14	-8%
Cc1cc(-c2cc(-c3ccc(Cl)cc3)nc(N)c2C#N)co1	21µM*	8.2µM*	u	u	17	u
COc1ccc(Nc2nc(-c3ccc(F)cc3F)cs2)cc1	x	x	16µM*	x	x	x
CC1CN(CCOc2ccc(Cl)c(Cl)c2)CC(C)O1 (configuration not stated)	u	u	0.45µM*	8%	15	11%
COc1ccc(CC(=O)N2CCC3(CC2)CC(NC(=O)NC(C)C)c2ccccc23)cc1 (configuration not stated)	x	x	5%[6.33 µM]	x	x	x
COc1ccc(C(=O)Oc2ccc(Cl)cc2Cl)cc1OC	x	x	-17%	x	x	x
Cc1cc(C)c(NC(=S)NCCO)c(C)c1	8%	2%	9%	-1%	25	-1%
CCCn1c(CN2CCN(c3cccc(Cl)c3)CC2)nc2c1c(=O)n(C)c(=O)n2C	6.5µM*	5.8µM*	u	-21%	25	-4%

Screening results deposited in PubChem by National Center for Advancing Translational Sciences (NCATS).
